Experimental data: paper PMC4552634, “A New Set of Chemical Starting Points with Plasmodium falciparum Transmission-Blocking Potential for Antimalarial Drug Discovery” (PLoS ONE, 2015)
The whole screen tested about 13,000 compounds, of which about 3,200 (25%) showed an effect of 50% or more. Some of the results follow.

The molecules below were run on P. falciparum stage V gametocytes. Conditions: 48 h, 5 µM; inhibitor.
Design: BacTiter-Glo ATP luminescence viability of purified stage V gametocytes in 384-well plates, per cent inhibition versus DMSO
With Nc1nc(N)c2c(Oc3cccc(Cl)c3)cccc2n1 [TCMDC-137741] the “% Inhibition” value was -2.704%.
CC(C)Sc1nc2c(c(=O)n1Cc1ccco1)C1(CCCCC1)Cc1ccccc1-2 [TCMDC-125100] was tested, and the “% Inhibition” value was 0.5988%.
For COc1cccc2c1CCN(CCN1CCC(CNC(=O)c3ccc(-c4ccc(C#N)cc4)cc3)CC1)C2 [TCMDC-134140], the “% Inhibition” value was 16.45%.
With O=C(NC1CCN(CCCc2ccccc2)CC1)c1ccc(-c2cccc(C(F)(F)F)c2)s1 [TCMDC-134323] the “% Inhibition” value was -38.84%.
In the case of COc1ccc(-c2c(C(F)(F)F)nn(C)c2NC(=O)Nc2ccc(F)cc2F)cc1 [TCMDC-123775], the “% Inhibition” value was 71.46%.
In the case of COc1ccc(Br)cc1/C=C/C(=O)Nc1cccc(C2CCN(C)CC2)c1 [TCMDC-133709], the “% Inhibition” value was 17.69%.
For CN(c1ccccc1C(=O)Nc1ccccc1Oc1ccccc1)S(=O)(=O)c1ccccc1 [TCMDC-125092], the “% Inhibition” value was -61.36%.
With CC1CN(c2ccc3occ(C(=O)Nc4ccc(-c5ccncc5)c(Cl)c4)c3c2)CC(C)N1C (stereo not drawn) [TCMDC-141360] the “% Inhibition” value was 38.63%.
For CC(C)CCNC(=O)[C@@H]1[C@H]2C(=O)N(C3CCCCC3)C(=O)[C@H]2[C@H]2C=C[C@@H]3C(c4ccc(C(C)(C)C)cc4)=NO[C@@H]3N21 [TCMDC-139763], the “% Inhibition” value was -31.5%.
N#CC1(c2ccccc2)CCN(c2nc(NCCCN3CCCC3=O)nc(N3CCCC4CCCCC43)n2)CC1 (stereo not drawn) [TCMDC-139927] was tested, and the “% Inhibition” value was -17.2%.
With CCc1ccc(NC(=O)c2ccc(CN3CCCN(CCC(C)C)CC3)cc2)cc1 [TCMDC-136448] the “% Inhibition” value was -6.236%.
For Cc1noc(C)c1-c1cccc(CNCc2ccc(-c3cccc(-c4nc5cc(F)ccc5[nH]4)c3)cc2)c1.O=C(O)C(F)(F)F [TCMDC-133060], the “% Inhibition” value was 13.66%.
For COc1cccc(CNC[C@@H](O)[C@H](Cc2ccccc2)NC(=O)c2cc(C3CCCC3)cc(N3CCCCS3(=O)=O)c2)c1 [TCMDC-134523], the “% Inhibition” value was 42.74%.
With CCCCCCCN1CCC(NC(=O)Nc2ccnc3ccc(OC)cc23)C(C(=O)OCC)C1.O=C(O)C(=O)O (stereo not drawn) [TCMDC-139929] the “% Inhibition” value was -3.335%.
For CC(C)CNCc1cccc(-c2cccc(CN(CCN(C)C)C(=O)NCCc3ccccc3)c2)c1 [TCMDC-140620], the “% Inhibition” value was 102.4%.
With Cc1ccc(Cn2cnc(N3CC(C)NC(C)C3)cc2=O)cc1NC(=O)Nc1ccc(-c2ccccc2)cc1 (stereo not drawn) [TCMDC-133371] the “% Inhibition” value was 24.76%.
For CCN(CC)CCN(Cc1ccc(-c2ccc(C(F)(F)F)cc2)cc1)C(=O)Cn1c(CCc2cccc(F)c2F)cc(=O)c2c1CCCC2 [TCMDC-141327], the “% Inhibition” value was 62.98%.
CCCCCCCN(CCCCCCC)CCNc1cc(C)nc2ccccc12 [TCMDC-137555] was tested, and the “% Inhibition” value was 59.52%.
In the case of Fc1ccc2nc(-c3cccc(-c4ccc(CN5CCN(c6cnccn6)CC5)cc4)c3)[nH]c2c1 [TCMDC-132679], the “% Inhibition” value was 21.91%.
CN(C)CCCN1CCN(C(=O)c2cccc(-c3noc(C(F)(F)F)n3)c2)CC1 [TCMDC-132384] was tested, and the “% Inhibition” value was -19.31%.
With CCc1ccc(C2CCN(CCCCNC(=O)c3ccc(NC(=O)c4ccc(Cl)cc4)cc3)CC2)c(OCCO)c1 [TCMDC-138703] the “% Inhibition” value was 131.2%.
For CN1CCN(c2ccc(Nc3c(C(N)=O)cnc4cc(-c5ccoc5)ccc34)cc2C(F)(F)F)CC1.Cl [TCMDC-135443], the “% Inhibition” value was 2.768%.
With COc1ccc(CNC(=O)c2cnc3c(O)cccc3c2Nc2cccc(NC(=O)c3ccc(F)cc3)c2)cc1.O=C(O)C(F)(F)F [TCMDC-139605] the “% Inhibition” value was 78.77%.
COc1cc(Nc2nccc(-c3c(-c4cccc(NC(=O)c5c(F)cccc5F)c4)nn4ccccc34)n2)cc(OC)c1OC [TCMDC-135668] was tested, and the “% Inhibition” value was -53.25%.
For CC(C)c1ccc(OCC(O)CN(C)C(C)C(O)c2ccccc2)c(Br)c1 (stereo not drawn) [TCMDC-141995], the “% Inhibition” value was 3.955%.
With O=C(/C=C/c1ccc(Cl)c(Cl)c1)NCCCCCN1CCCN(C(=O)Nc2ccc([N+](=O)[O-])cc2)CC1 [TCMDC-135754] the “% Inhibition” value was -58.55%.
O=c1cc(NCCCNCc2ccccc2-c2ccccc2)[nH]c2ccccc12 [TCMDC-139450] was tested, and the “% Inhibition” value was -0.2545%.
CN1CCN(CCCN(Cc2csc(-c3ccc(CNCc4ccccc4)cc3)n2)C(=O)Nc2ccc3ccccc3c2)CC1 [TCMDC-141642] was tested, and the “% Inhibition” value was 43.35%.
In the case of O=C(/C=C/c1ccc(Cl)c(Cl)c1)NCCCCCN1CCC(NC(=O)Nc2ccc(C(F)(F)F)cc2)C1 (stereo not drawn) [TCMDC-139527], the “% Inhibition” value was -24.61%.
In the case of CCCC(C)NC(=O)[C@H](Cc1ccccc1)NC(=O)c1ccc(O)c(-c2ccc(OC)cc2)c1 (stereo partly drawn) [TCMDC-140800], the “% Inhibition” value was 19.41%.
CCc1cn2c3c(cc(C(=O)N[C@@H](Cc4ccccc4)[C@H](O)CNC4CCC4)cc13)N(C)S(=O)(=O)CC2 [TCMDC-135674] was tested, and the “% Inhibition” value was 32.1%.
With O=C(/C=C/c1ccc(Cl)c(Cl)c1)NCCCCCN1CCC(NC(=O)c2ccc([N+](=O)[O-])cc2)CC1 [TCMDC-135843] the “% Inhibition” value was 15.45%.
In the case of N#Cc1ccc2c(c1)CCN(CCC1CCC(NC(=O)c3cccc(-c4ccc(F)cc4)c3)CC1)CC2 (stereo not drawn) [TCMDC-139679], the “% Inhibition” value was -51.12%.
O=C(NCCCCCN1CCC(c2c[nH]c3ccccc23)CC1)Nc1cccc(I)c1 [TCMDC-139201] was tested, and the “% Inhibition” value was 57.32%.
Fc1ccc(Nc2ccnc3cc(-c4ccc(CNCCN5CCOCC5)o4)ccc23)c(Cl)c1 [TCMDC-138451] was tested, and the “% Inhibition” value was 28.52%.
For Cc1cc(N)nc2ccc(CNCCc3ccccc3Br)cc12 [TCMDC-138092], the “% Inhibition” value was 32.49%.
In the case of Cc1cccc(-c2ccc(CNC3CCN(CC4Cn5c(=O)ccc6ccc(F)c4c65)CC3)cn2)c1 (stereo not drawn) [TCMDC-134413], the “% Inhibition” value was -59.7%.
For N=C1c2ccccc2CN1CC(=O)c1ccc(Cl)c(Cl)c1 [TCMDC-123783], the “% Inhibition” value was -26.95%.
In the case of N#Cc1ccc(/C=C/C(=O)NCCCCCN2CCCN(C(=O)Nc3ccc(Cl)c(C(F)(F)F)c3)CC2)cc1 [TCMDC-136110], the “% Inhibition” value was 28.79%.
Cc1cc(N[C@@H](Cc2ccccc2)C(=O)NCCOc2ccccc2)nc(NCCc2cccs2)n1 [TCMDC-134813] was tested, and the “% Inhibition” value was 64.23%.
With Cc1cc(N2C(N)=NC(N)=NC2(C)C)ccc1Cl [TCMDC-137705] the “% Inhibition” value was -13.35%.
Nc1nc(N)c2c(ccc3nccc32)[nH]1 [TCMDC-124301] was tested, and the “% Inhibition” value was -21.41%.
For Cc1nc(C)c(-c2ccc(Oc3ccc(OC(F)(F)F)cc3)cc2)c(OC(=O)c2ccccc2)c1Cl [TCMDC-137380], the “% Inhibition” value was 76.96%.
In the case of CCOC(=O)c1ccc(N(CCCN(CCCN(c2ccc(C(=O)OCC)cc2)S(=O)(=O)c2ccc(C)cc2)CCc2ccc(O)cc2)S(=O)(=O)c2ccc(C)cc2)cc1 [TCMDC-137351], the “% Inhibition” value was 57.74%.
For Cc1[nH]n(-c2cccc(Cl)c2)c(=O)c1-c1ccc(Cl)cc1 [TCMDC-123495], the “% Inhibition” value was -44.23%.
With O=c1cc(NCCC2CC=CCN2Cc2ccc(Cl)c(Cl)c2)[nH]c2ccccc12 (stereo not drawn) [TCMDC-139445] the “% Inhibition” value was 3.776%.
With CCOC(=O)c1[nH]c(-c2ccccc2)nc1NC(=S)NC1CCCCC1 [TCMDC-131430] the “% Inhibition” value was 5.591%.
CCCCN1C(=O)C2CC(=O)CC(C3CCCCC3)C2C1=O (stereo not drawn) [TCMDC-139128] was tested, and the “% Inhibition” value was 18.42%.
With CCCCCCCOc1ccc(NC(=O)Nc2ccc(Cn3ncc(N4CCCNCC4)c(Cl)c3=O)cc2)cc1 [TCMDC-133318] the “% Inhibition” value was 42.33%.
With Cc1cc2c(/C=C/C(=O)NC3CCC(CCN4CCc5ccc(C#N)cc5CC4)CC3)cccc2[nH]1 (stereo not drawn) [TCMDC-139674] the “% Inhibition” value was -23%.
With CCCN(CCC)CC(O)COc1ccccc1C(=O)Nc1ccccc1 (stereo not drawn) [TCMDC-125708] the “% Inhibition” value was -0.1626%.
CCN(CCNc1nc(NCCc2cnc[nH]2)nc(N(CCC#N)Cc2ccccc2)n1)c1cccc(C)c1 [TCMDC-139258] was tested, and the “% Inhibition” value was -10.46%.
With Fc1ccc2nc(Nc3nc(-c4ccccn4)cs3)sc2c1 [TCMDC-125540] the “% Inhibition” value was 71.85%.
COc1ccc(CNC(=O)NC2CCN(c3ccnc(Nc4ccc(F)cc4)n3)CC2)cc1 [TCMDC-133631] was tested, and the “% Inhibition” value was 1.923%.
In the case of COc1ccc(C(=O)Cn2nc(-c3ccc(Cl)cc3)ccc2=O)c(OC)c1 [TCMDC-135946], the “% Inhibition” value was -6.888%.
O=C(O)C(F)(F)F.c1cc(-c2ccc(CNCc3ccsc3)cc2)cc(-c2nc3ccccc3[nH]2)c1 [TCMDC-132563] was tested, and the “% Inhibition” value was -10.09%.
In the case of O=C(NCCCCN1CCC(c2ccc3c(c2O)CCCC3)CC1)c1ccc(-c2ccc(Cl)cc2)cc1 [TCMDC-138661], the “% Inhibition” value was 61.25%.
For Cc1cc(Nc2ccccc2)nc(Nc2ccccc2C)n1 [TCMDC-123883], the “% Inhibition” value was 4.396%.
In the case of COc1ccc2nccc([C@@H](O)CN3CCC(NCc4[nH]c5ccccc5c4F)CC3)c2c1 [TCMDC-141052], the “% Inhibition” value was 4.499%.
COc1ccc([N+](=O)[O-])cc1N(Cc1ccccc1-c1ccccc1)S(=O)(=O)c1ccc(C(F)(F)F)cc1[N+](=O)[O-] [TCMDC-141596] was tested, and the “% Inhibition” value was 92.47%.
In the case of O=C(Cc1ccc(NC(=O)c2ccc(O)c(-c3ccc(Cl)c(Cl)c3)c2)cc1)NCCN1CCOCC1 [TCMDC-140853], the “% Inhibition” value was -3.124%.
In the case of NC(=O)COc1cccc2c1CCN(CCN1CCC(NC(=O)c3ccc(-c4ccc(Cl)cc4)cc3)CC1)C2 [TCMDC-135479], the “% Inhibition” value was -28.95%.
For O=C(/C=C/c1ccc(C(F)(F)F)cc1)NCCCCCN1CCC(c2c[nH]c3ccccc23)CC1 [TCMDC-139209], the “% Inhibition” value was 23.24%.
Oc1cc(-c2nc(-c3ccccc3)[nH]c2-c2ccncc2)ccc1Cl [TCMDC-139660] was tested, and the “% Inhibition” value was -47.58%.
CCCNC(=O)c1ccnc(-c2ccc(CNC3Cc4ccccc4C3)cc2)c1 [TCMDC-134255] was tested, and the “% Inhibition” value was 1.364%.
CC(=NNC(=S)NCCc1ccccn1)c1ccccn1 [TCMDC-137895] was tested, and the “% Inhibition” value was 92.63%.
For COc1cc2nc(N(C)Cc3cccc(I)c3)nc(N)c2cc1OC [TCMDC-131898], the “% Inhibition” value was -39.77%.
COc1ccc(Cl)cc1S(=O)(=O)Nc1cccc(CCN2CCC(N3CCCCC3)CC2)c1 [TCMDC-134076] was tested, and the “% Inhibition” value was 49.77%.
With CCCCCCCN1CCC(NC(=O)Nc2ccnc3ccc(OC)cc23)C(CO)C1.O=C(O)C(=O)O (stereo not drawn) [TCMDC-139969] the “% Inhibition” value was -36.82%.
